Laboratory results published in ChEMBL document CHEMBL4888484, “Replenishing the malaria drug discovery pipeline: Screening and hit evaluation of the MMV Hit Generation Library 1 (HGL1) against asexual blood stage Plasmodium falciparum ,using a nano luciferase reporter read-out” (2022).
Hit rate of the full screen: of about 4,800 compounds, about 420 (8.8%) showed an effect of 50% or more. Many of the other results were omitted from the sample, so strong results are more common in it than they were.

test system: Plasmodium falciparum; test: Confirmatory screen in NF54 nanoGlo assay, in single point, at 2uM, 72h; assay type: functional, Erythrocyte; conditions: timepoint 72 hour

Structure (SMILES) | % Inhibition [%]
Cn1ccnc1[C@@H](NC(=O)c1ccnn1C(F)F)C(C)(C)CO | -2
CCN1C(=O)[C@@]2(CC(=O)Nc3c2c(C)nn3-c2ncnc3nc[nH]c23)c2cc(C)ccc21 | 2
CCOC(=O)c1sc(NC)nc1C(F)(F)F | -19
CCc1cc(N2C[C@@H]3NC(=O)CN(C)Cc4ccc(OC)c(c4)Oc4cccc(c4)CO[C@H]3C2)nc(N(C)C)n1 | 60
Cc1ccc(-n2nc(N3CCN(C(=O)Cc4ccc(F)cc4)CC3)ccc2=O)cc1 | 4
Cn1c2cn(-c3ccc(F)cc3)c(-c3ccccc3)c2c(=O)n1-c1ccccc1 | -1
Cc1cc2[nH]ncc2cc1NC(=O)c1ccco1 | -8
CCc1cccc(NC(=O)Cn2ccc3ccc(-c4nnc(C)o4)cc32)c1 | 81
COCCN(c1ccncc1)S(C)(=O)=O | 6
CC[C@H]1Cn2c(C(=O)NCc3ccc(C)o3)cc3cccc(c32)O1 | -11
CCn1cc(C(=O)Nc2ccc(C(=O)N3CCCCC3)cc2)cn1 | 1
COc1cc(OC)c(NC(=O)[C@H]2CCCN(c3nc4ccccc4[nH]c3=O)C2)cc1Cl | -2
CCOc1ccc([C@@H](Nc2nc(C)cc(C)n2)c2cc(C)sc2NC(=O)c2ccccc2)cc1 | 1
O=C(Cn1c(=O)n(Cc2nc(-c3ccccc3)no2)c(=O)c2ccccc21)Nc1cccc(Cl)c1 | 5
O=C(NCCc1cc(F)cc(F)c1)C1CC2CCC1C2 (stereo unspecified) | 0
O=C1CC(C(=O)N2CCCCC2c2nc(-c3ccccc3)c[nH]2)CN1 (stereo unspecified) | 3
Cc1ccc(NC(=O)Cn2cnc3nc(N(C)Cc4ccccc4)sc3c2=O)c(Br)c1 | -14
O=C(CN1CCN(Cc2ccccc2F)C1=O)NC1CCCCCCC1 | -11
CC[n+]1ccc(-c2ncc(-c3ccc(C(C)(C)C)cc3)o2)cc1 | 63
CN(Cc1ccccc1)C(=O)C[C@H]1CCN(C(=O)c2cnccn2)C1 | -1
O=C(N[C@H](c1ccccc1)C1CC1)c1cccnc1O | -9
N=C(Cc1ccccc1)NOC(=O)c1cccc2ccccc12 | -11
Cc1cc(NC(=O)C(=O)NC2CC(C)CC(C)(C)C2)n(-c2nc3c(c(=O)[nH]2)CCC3)n1 (stereo unspecified) | 90
CS(=O)(=O)N(CCCC(=O)NCc1ccc2c(c1)OCO2)c1ccc(F)cc1 | -2
CC(C)C[C@H](N)C(=O)N1CC2CCCCC2C1 (stereo partly specified) | -3
CCC[C@@]1(C)C(=O)NCCN1Cc1nnc(-c2ccc(Cl)cc2)n1C | -10

Structure (SMILES) | % Inhibition [%]
CS(=O)(=O)Nc1nc2c(s1)CN(C(=O)c1ccc3c(c1)CCC=C3)CC2 | 0
Cc1nccn1-c1ncc(NC(=O)Nc2ccc3c(c2)OCO3)cn1 | 21
COc1ccc(-c2c(C)nn3c(N4CCC(C(=O)NC5CC5)CC4)cc(C)nc23)cc1OC | 37
COc1cc(C(c2c(C)n(C)n(-c3ccccc3)c2=O)c2c(C)n(C)n(-c3ccccc3)c2=O)c(Br)c(Br)c1OCc1ccccc1 | 7
Cc1c(Cl)cccc1NC(=O)[C@H]1CC(=O)N(c2ccc(OCc3ccccc3)cc2)C1 | -3
CCc1nnc2ccc(S(=O)(=O)Nc3cc(F)cc(F)c3)cn12 | -5
CCOc1ccc(-[n+]2cc(-c3ccccc3)n3c2CCC3)cc1 | 80
O=C(Nc1cnc(-n2ccnc2)nc1)C(c1ccccc1)c1ccccc1 | 36
O=C(Nc1cccc2cccnc12)N1CCOCC1CC(O)c1cccs1 (stereo unspecified) | 0
CN1CCc2ncnc(Nc3ccc4nc(N5CCCC5)sc4c3)c2C1 | 2
CCN(C)C1(CNC(=O)c2ccc(-c3cc(F)ccc3O)cc2)CCCC1 | 26
CCn1cnc2c(N3CCC[C@H](c4ccncc4)C3)ncnc21 | 68
CCc1n[nH]c(=O)c(C(=O)Nc2cnc3[nH]nc(C)c3c2)c1CC | -1
CN1CCC(NCC[C@@H](Cc2ccccc2Cl)c2ccc(Cl)cc2)CC1 | 82
N#CC1CCC(Nc2cnn(-c3ccncc3)c2)CC1 (stereo unspecified) | 5
Cc1cc(NC(=O)Cn2c(=O)n(CC(C)C)c(=O)c3sccc32)no1 | -13
O=C(Nc1ncc(CCO)s1)[C@@H]1CCCN1C(=O)Cc1cccs1 | 0
O=C(CCn1ncc2c(Cl)cccc21)NCC1CCCC1 | -9
Cn1cccc1CNCc1ccncc1 | 0
Cc1ccc(C(=O)Nc2ccc(N3CCN(c4c(F)c(F)c(F)c(F)c4F)CC3)cc2)c(Cl)c1 | 10
Cc1cc(C)n(S(=O)(=O)c2ccc3c(c2)OCCO3)n1 | -3
Cc1ccccc1[C@H]1CCN(c2ccc(NC(=O)c3ccc(Cl)cc3)c(C(=O)O)c2)C1 | -11
C[C@@H](CC(=O)Nc1cncnc1-n1cccn1)c1ccccc1 | -3
COc1ccc(CC(=O)N(c2ccccc2)c2ccccc2)cc1 | 21
CC(C)[C@H](OC(=O)n1ccnc1)C(=O)OC(C)(C)C | -10
CCN(CCC1CCN(C(=O)Nc2ccc(OC3CCOCC3)c(C)c2)CC1)CC(C)C | -3

Structure (SMILES) | % Inhibition [%]
CN1CCC[C@H](C(=O)Nc2nc(C3CC3)cs2)C1 | -12
C[n+]1ccccc1/C=C/c1c[nH]c2ccccc12 | 90
COc1cccc(N2C(=O)N[C@H](C)C2=O)c1 | 8
COCCCN(Cc1c(C)nn(-c2cccc(F)c2)c1N1CCN(C)CC1)S(=O)(=O)c1ccc2ccccc2c1 | 7
Cc1c(C(=O)NC2CC2)cc(-c2ccccc2)n1C | -3
CCOC(=O)N1CCC(NC(=O)c2cn[nH]c2-c2ccc(OCC)c(Cl)c2)CC1 | 2
Oc1cc(-c2ccc(F)cc2)nn1-c1nc2ccccc2[nH]1 | -9
CCN(C(=O)Cn1cc(-c2ccccc2)c2ncn(CC)c(=O)c21)c1ccccc1 | 75
Cc1nnc(Cn2ncnc2-c2ccccc2Cl)o1 | -3
Cc1nn(-c2ncccn2)c2c1[C@@H](c1ccccc1)CC(=O)N2 | -16
Cc1ccc(Cn2ccnc2C(=O)Nc2ccccc2)cc1 | -15
CN(C)c1noc(CN2CCc3ccc(F)cc3C2)n1 | 25
Cc1ccc(-c2n[nH]c(NC(=O)Nc3ccc(F)c(S(=O)(=O)NC4CC4)c3)c2C)o1 | -9
CCc1ccc(/C=C/c2c[nH]c3ccccc23)[n+](CC)c1 | 89
CC(C)C(=O)N1CC[C@H](CC(=O)NCc2ccncc2)C1 | 0
O[C@H]1Cc2ccccc2[C@H]1Nc1nc(-c2ccccn2)nc2c1CCNC2 | 13
CCC(C)NCC(O)Cn1c(-c2ccccc2)c(-c2ccccc2)c2cc(C)ccc21 (stereo unspecified) | 92
COc1c[nH]c(C(=O)NC2CCN(Cc3ccccc3)CC2)cc1=O | 5
NC[C@H]1CN(CCc2cccc(Cl)c2)C(=O)O1 | -8
Cc1ncccc1C(=O)NCCc1csc(-c2ccccc2)n1 | -11
O=C1O[C@@H](CO)CN1c1cccc(F)c1 | -4
O=C(NCc1cccnc1Oc1ccccc1)c1cccnc1 | 5
O=C(NC1CC1)c1cn(CC2(O)CCN(Cc3ccccc3)CC2)nn1 | 0
Cc1cc2nc(C)c3c(n2n1)N(Cc1ccccc1Cl)CC3 | -2
COc1ccc(-c2noc(Cn3c(=O)c4ccccc4n(CC(=O)Nc4cc(Cl)ccc4C)c3=O)n2)cc1 | -3
CN1CC[C@H](CN(C)Cc2ccc3cc(O)ccc3c2)C1 | 9

Structure (SMILES) | % Inhibition [%]
CC(C)(C)OC(=O)NCc1ccccc1O | 1
CC(=O)c1cccc(NC(=O)c2nonc2C)c1 | -11
COc1ccc(NC(=O)CN2N=C(C(=O)Nc3ccccc3)CCC2=O)cc1 | -15
O=C(NC1CCCCC1)c1cc2c(Cl)ccc3c2n1CCO3 | -10
Cc1ccc(C(=O)N2CC(C)CC(C)C2)cc1NCc1ncc[nH]1 (stereo unspecified) | 8
Cc1nc(-c2ccc(C(F)(F)F)cc2)nc(N2CCN(C(=O)c3cc(C(F)(F)F)cc(C(F)(F)F)c3)CC2)c1C(C)C | -2
CCN1CCC(NC(=O)CCc2c[nH]c3ccccc23)CC1 | 4
Cc1ccc[n+](Cc2ccc3ccccc3n2)c1 | 53
CC1CCC(NC(=O)C(c2ccccc2)c2ccccc2)CC1 (stereo unspecified) | 10
COc1ccc2c(c1)[n+](CC(=O)c1ccc(-c3ccc(Br)cc3)cc1)c(CO)n2C | 46
C[C@@H]1CN(C[C@@H]2CN(CCOCc3ccccc3)C[C@@H]2CO)C[C@H](C)O1 | -5
COc1cc(OC)nc(-n2nc(C)cc2C(=O)Nc2ccc(Cl)cc2)n1 | 10
O=C(Cc1ccc(Cl)cn1)Nc1ccnn1[C@H]1CCCc2ccccc21 | -10
COC(=O)[C@@H](NC(=O)NC1CCCCC1)C(C)(C)C | -2
Cc1cccc(OC[C@@H](O)Cn2cnc(C)c(C)c2=O)c1 | 5
O=C1NCCCc2nn(Cc3cc(F)ccc3Br)cc21 | -12
Cc1nc(N2CCC(c3nc(-c4ccccc4)no3)CC2)c2c(C)noc2n1 | 54
O=C(Nc1[nH]c(=O)ncc1F)c1cccc2ccccc12 | 84
CN1CCN(CCc2nc(-c3ccc4cc[nH]c4c3)no2)CC1 | -4
Cn1ccnc1[C@@H]1CCCN1S(=O)(=O)c1c2c(nn1C)CCCC2 | 4
COc1ccc2c(O)cc(-c3ccccc3)nc2c1 | -2
CCCN1CC(=O)N(c2ccc(C)cc2)[C@@H]2CS(=O)(=O)C[C@@H]21 | 4
C[C@H](C(=O)NCC1CCN(Cc2ccccc2F)CC1)C1CCOCC1 | -6
